Source: PubChem BioAssay (NCATS)
Records with an inconclusive call do not appear. Active and inactive are the calls of the source. Calls come from the whole dose curve; as a rule, active = well fitted curve in the direction sought with a large enough effect; inconclusive = small, poorly fitted or top-dose-only effect, or another doubt; inactive = no such curve, though single readings can be large; an effect the other way counts as inactive or inconclusive. Square brackets hold non-standard residues; d marks the D form. Peptide text beside a SMILES is read from it. ξ: configuration not given here. ξL = CC(C)CC(N)C(=O)O

What was measured:
[1] = HEK-293 Cancer Cell Toxicity qHTS against the NCATS CANVASS Library (AID 1347355); note: nearly all actives have a fitted effect of over 65% in size; note: potency is the fitted concentration of half-maximal effect
Summary of the method: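 First, 1000 cells go into each well and rest for 4 hours. Next, an 11-point dilution range is pinned in. Plates then incubate 72 hours before CellTiter-Glo addition and luminescence reading.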

[2] = HPAF-II 24hr Apoptosis Induction qHTS against the NCATS CANVASS Library (AID 1347356)
Summary of the method: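 Cells seeded at 500 per well, then compounds pin-transferred in an 11-point concentration series. After 24 hours at 37 degrees C, Caspase-Glo 3/7 was added and luminescence measured following 15 min at room temperature.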

[3] = HEK293 18hr Apoptosis Induction qHTS against the NCATS CANVASS Library (AID 1347357)
Summary of the method: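 Cells seeded at 500/well in DMEM + 10% FBS. Compounds pinned, 11 concentrations. 18 h, 37 degrees C/5% CO2. Caspase-Glo 3/7 added, 15 min RT dark, luminescence read.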

[4] = HPAF-II 12hr Apoptosis Induction qHTS against the NCATS CANVASS Library (AID 1347358)
Summary of the method: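 Cells plated at 500 per well are dosed with compound and incubated 12 hours at 37 degrees C. Caspase-Glo 3/7 reagent is added and, after 15 min at room temperature, luminescence proportional to caspase activity is measured.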

[5] = HPAF-II 18hr Apoptosis Induction qHTS against the NCATS CANVASS Library (AID 1347360)
Summary of the method: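 Seed HPAF-II cells at 500/well in DMEM + 10% FBS, pin-transfer compounds, incubate 18 hours at 37 degrees C/5% CO2, add Caspase-Glo 3/7 reagent, wait 15 min, read luminescence.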

[6] = HEK293 12hr Apoptosis Induction qHTS against the NCATS CANVASS Library (AID 1347361)
Summary of the method: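 Cells are seeded, dosed with an 11-point compound series and incubated 12 hours. Caspase-3/7 activity is detected by luminescent DEVD-substrate reagent after 15 minutes at room temperature.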

[7] = KB-3-1 Cancer Cell Toxicity qHTS against the NCATS CANVASS Library (AID 1347366); note: nearly all actives have a fitted effect of over 75% in size
Summary of the method: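 Luminescence from CellTiter-Glo (10 min, room temperature) measured KB-3-1 viability after 72 hr compound exposure at 37C. Cells were seeded at 500/well and tested in an 11-point series.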

[8] = qHTS for ATAD5 Agonist screened against the NCATS CANVASS Library (AID 1347367);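 note: luciferase reporter driven by ATAD5 which rises upon DNA damage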
Summary of the method: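 HEK293T-ATAD5 luc reporter; 2000 cells/well; 5hr settle; cpd 11-pt qHTS; 16hr 37C 5% CO2 dark; viability by CellTiter-Fluor (AFC fluorescence); then luciferase luminescence, 30min RT.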

[9] = G06 Cancer Cell Toxicity qHTS against the NCATS CANVASS Library (AID 1347368); note: nearly all actives have a fitted effect of over 60% in size; note: potency is the fitted concentration of half-maximal effect
Summary of the method: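 Cells were plated at 500 per well, then compounds were added over an 11-point range. After 72 hr at 37C, CellTiterGlo was added and luminescence measured as ATP content.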

[10] = MCF7 Cancer Cell Toxicity qHTS against the NCATS CANVASS Library (AID 1347369)
Summary of the method: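 Cells seeded at 500/well, then compound pinned. Plates incubated 72 hr at 37C, 5% CO2. CellTiterGlo added; luminescence read.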

[11] = qHTS for ATAD5 Antagonist screened against the NCATS CANVASS Library (AID 1347370);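 note: HEK293T cells carrying an ATAD5 luciferase reporter co-treated with 10 µM 5-fluorouridine; series mostly up to about 46 µM; nearly all actives have a fitted effect of over 65% in size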
Summary of the method: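 Compounds (11-point) co-dosed with 10 µM 5-FUrd for 16 h at 37 °C onto HEK293T-ATAD5 luciferase reporter cells. Viability measured by CellTiter-Fluor fluorescence, then ATAD5 reporter signal by luminescence.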

[12] = target: Nuclear receptor subfamily 1 group I member 3 (Homo sapiens) (UniProt Q14994); assay: qHTS for Constitutive Androstane Receptor (CAR) Agonist screened against the NCATS CANVASS Library (AID 1347373);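 note: every well also contained 1.5 µM PK11195 alongside the test compound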
Sequence of Nuclear receptor subfamily 1 group I member 3 (Homo sapiens) (Q14994 whole entry, looked up): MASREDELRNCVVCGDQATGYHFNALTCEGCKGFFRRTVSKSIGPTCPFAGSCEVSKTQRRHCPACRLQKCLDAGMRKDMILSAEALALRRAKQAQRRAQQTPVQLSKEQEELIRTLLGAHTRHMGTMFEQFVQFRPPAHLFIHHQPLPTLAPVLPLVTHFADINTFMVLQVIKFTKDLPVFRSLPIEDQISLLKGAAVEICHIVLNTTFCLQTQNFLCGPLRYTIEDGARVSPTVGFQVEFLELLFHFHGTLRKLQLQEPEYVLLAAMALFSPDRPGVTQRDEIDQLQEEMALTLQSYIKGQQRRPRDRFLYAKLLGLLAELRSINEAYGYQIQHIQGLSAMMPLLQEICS
Summary of the method: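 Cells were plated and allowed to attach for 4hr, then dosed with compound in an 11-point series alongside 1.5uM PK11195. After 24hr at 37C, viability was measured fluorometrically and CAR-driven CYP2B6 reporter luminescence was recorded.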

[13] = 10-beta competent E. coli microbial cell viability qHTS against the NCATS CANVASS Library (AID 1347376); note: series mostly up to about 46 µM
Summary of the method: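 Bacterial suspension diluted to 0.2 OD was dosed with compounds, 11-point series, then held overnight at 37C. BacTiter-Glo reagent was added, and after 20 min at room temperature ATP-dependent luminescence was measured.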

[14] = qHTS for H2AX Agonists against the NCATS CANVASS Library (AID 1347378);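 note: phospho-H2AX S139 level in CHO-K1 lysates by TR-FRET emission ratio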
Summary of the method: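 CHO-K1, 1000 cells/well, o/n 37C; cpd several conc, 3 hr 37C, 0.76% DMSO; lyse 30 min RT; cryptate anti-pH2AX(S139) + d2 anti-H2AX, 24 hr RT; HTRF 665/620.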

[15] = Inflammasome Signaling qHTS Counterscreen: IL-1-beta AlphaLISA counterscreen against the NCATS CANVASS Library (AID 1347381);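 note: cell-free check with purified IL-1β in medium and no THP-1 cells; series mostly up to about 57 µM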
Summary of the method: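 Purified IL-1-beta (4 pg/well) + compound, 11-pt conc. series; acceptor beads 6 ug/mL + biotin-Ab 0.6 nM final, 1 h RT; SA-donor 24 ug/ml final, 30 min dark RT; read ex 680/em 615.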

[16] = qHTS for Activators of p53 Stress Response Pathway screened against the NCATS CANVASS Library (AID 1347388)
Summary of the method: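 p53RE-bla HCT-116 cells (4000/well) were plated 5 h at 37C, exposed to compounds for 16 h at 37C over an 11-point concentration series, then loaded with CCF4 for 2 h at room temperature; 460/530 nm emission ratio read.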

[17] = qHTS assay for small molecule disruptors of mitochondrial membrane potential screened against the NCATS CANVASS Library (AID 1347389); note: nearly all actives have a fitted effect of over 60% in size; note: potency is the fitted concentration of half-maximal effect
Summary of the method: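 Mitochondrial depolarization in HepG2 cells is scored as a falling aggregate-to-monomer fluorescence ratio after 1 hr compound exposure and 30 min staining with Mito-MPS dye at 37C, each compound tested as an 11-point titration.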

[18] = Secretion counterscreen for inhibitors of the SERCaMP assay screened against the NCATS CANVASS Library (AID 1347390);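 note: light from luciferase secreted into medium read as a measure of general secretion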; note: potency is the fitted concentration of half-maximal effect
Summary of the method: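 SH-SY5Y-GLuc STOP cells; 4 h attach; cpds 0.001 - 77 uM (qHTS, 11 pts), 20 h 37C/5% CO2; coelenterazine in glow buffer; luminescence, 5 s exposure.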

[19] = Viability qHTS for inhibitors of the SERCaMP assay screened against the NCATS CANVASS Library (AID 1347400); note: series mostly up to about 92 µM; nearly all actives have a fitted effect of over 70% in size
Summary of the method: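 Seed SH-SY5Y-GLuc SERCaMP MJH297 cells at 1000 per well, incubate 4 h, add compounds across an 11-point range, incubate 48 h at 37C, then add CellTiter-Glo and read luminescence.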

[20] = Redox Reaction Profiling qHTS: Assay Interference Panel against the NCATS CANVASS Library (AID 1347401)
Summary of the method: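 Quantitative HTS over an 11-point series was run in HEPES pH 7.3 with 50 mM NaCl, 200 uM DTT and 5 uM resazurin. Initial and 15-min resorufin fluorescence readings were taken.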

Measured: Potency

Cc1cc(O)cc2c1C(=O)c1c(O)cc(O)cc1C2=O
inactive: all assays above

C[C@@]12CCC[C@@](C)(C(=O)O)[C@H]1CC[C@@]13C[C@@H](CC[C@H]12)[C@](C)(O)C3
inactive: all assays above

O=C1CC(c2ccc(O)cc2)Oc2cc(O)ccc21 (configuration not stated)
active: [17] 7.41 µM
inactive: all other assays above

CO[C@@H](C[C@@H](C)[C@@H](O)/C=C/C=C/CNC(=O)C(C)(C)[C@H](O)\C(C)=C/C=C\C=C\Cc1cnco1)[C@]1(O)[C@@H](C)C(=O)N(C)[C@@]12COC2=O
inactive: all assays above

CC[C@@H](C)[C@H]1NC(=O)C(CC(C)C)NC(=O)[C@@H](CC(C)C)NC(=O)[C@H](Cc2c[nH]c3ccccc23)NC(=O)CNC(=O)[C@@H](CC(N)=O)NC1=O (stereo partly drawn) (cyclo(GW[dL][ξL][dI][dN]))
active: [1] 11.8 µM
not listed: [7] | [8] | [9] | [10] | [17] | [19]
inactive: all other assays above

O=c1cc(-c2ccc(O)cc2)oc2cc(O)c([C@@H]3OC(CO)[C@H](O)[C@@H](O)[C@H]3O)c(O)c12 (some centres not stated)
inactive: all assays above

CC(=O)N[C@H](C)c1nc(/C=C/C=C/C(=O)CC2CC(=O)CC[C@]2(C)O)cs1 (some centres not stated)
inactive: all assays above

C=C1CCC2C(C)(C(=O)O)CCC(CC/C(C)=C/C(=O)NC(CCC(N)=O)C(=O)O)[C@@]2(C)C1 (some centres not stated)
inactive: all assays above

C=C1C[C@H]2O[C@@H]3[C@@H]4[C@H](CC[C@@](C)(O)[C@@H]42)[C@H](C)COC3(C)[C@@H](OC(=O)CCCCCCC)CC1=O (some centres not stated)
active: [1] 14.8 µM | [9] 5.9 µM | [18] 48.4 µM
not listed: [3] | [6] | [7] | [11] | [16] | [17] | [19]
inactive: all other assays above
